Test results from PubChem BioAssay.
Values joined by “and” are separate entries in the source; they are usually repeats but may differ in a detail not shown here. Equal values may be shown once. Records with an inconclusive call do not appear. Some structures have more than one record in an assay (separate samples or runs), and their calls can disagree. Active and inactive are the calls of the source. Unless noted, cut-off not given; nearly all actives show AC50 up to about 30 µM.

How the values were obtained:
[1] = compounds altering viability of human ES cells (AID 493140; call rule not given here;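 further: cells exposed to compounds for four days before counting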); conditions: human embryonic stem cell survival screen; stronger effect = higher value
[2] = target: NAD(+) hydrolase SARM1 (Homo sapiens) (UniProt Q6SZW1); assay: blocking NAD cleavage by SARM1 SAM-TIR – cell lysate, NAD-Glo luminescence (AID 1508614;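 active means compound whose remaining NAD level is above about 45 nM, limit read from the data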); conditions: SAM-TIR HEK293T lysate NADase, at 1 µM, stronger effect = higher value
NAD(+) hydrolase SARM1 (Homo sapiens), sequence (Q6SZW1 whole entry, looked up): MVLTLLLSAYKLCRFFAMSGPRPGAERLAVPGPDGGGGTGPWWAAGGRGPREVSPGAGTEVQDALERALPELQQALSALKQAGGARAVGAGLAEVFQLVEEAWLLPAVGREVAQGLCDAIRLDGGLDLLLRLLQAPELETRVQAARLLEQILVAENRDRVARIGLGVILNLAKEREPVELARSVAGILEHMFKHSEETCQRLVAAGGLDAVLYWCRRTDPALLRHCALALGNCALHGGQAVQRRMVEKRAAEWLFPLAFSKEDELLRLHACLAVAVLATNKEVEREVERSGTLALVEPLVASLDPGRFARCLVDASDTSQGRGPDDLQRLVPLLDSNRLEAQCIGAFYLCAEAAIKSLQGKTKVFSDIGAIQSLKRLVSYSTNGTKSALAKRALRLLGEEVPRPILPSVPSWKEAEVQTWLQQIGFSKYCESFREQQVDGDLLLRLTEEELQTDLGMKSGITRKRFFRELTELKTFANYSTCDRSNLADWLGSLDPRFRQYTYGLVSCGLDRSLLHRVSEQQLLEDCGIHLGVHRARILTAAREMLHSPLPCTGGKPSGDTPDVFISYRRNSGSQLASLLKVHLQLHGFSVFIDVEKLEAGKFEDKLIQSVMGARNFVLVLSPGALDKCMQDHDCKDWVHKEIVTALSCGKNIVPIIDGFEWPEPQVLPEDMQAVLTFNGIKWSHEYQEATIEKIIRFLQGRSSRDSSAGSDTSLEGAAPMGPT

[3] = target: ATP-dependent translocase ABCB1 (Homo sapiens) (UniProt P08183); assay: P-glycoprotein substrate transport blockade – cell-based (AID 377; in the data active means fluorescence slope change above about 50%); conditions: MDR1-expressing cells, fluorescent substrate accumulation slope; stronger effect = higher value; concentration not given here
ATP-dependent translocase ABCB1 (Homo sapiens), sequence (P08183 whole entry, looked up): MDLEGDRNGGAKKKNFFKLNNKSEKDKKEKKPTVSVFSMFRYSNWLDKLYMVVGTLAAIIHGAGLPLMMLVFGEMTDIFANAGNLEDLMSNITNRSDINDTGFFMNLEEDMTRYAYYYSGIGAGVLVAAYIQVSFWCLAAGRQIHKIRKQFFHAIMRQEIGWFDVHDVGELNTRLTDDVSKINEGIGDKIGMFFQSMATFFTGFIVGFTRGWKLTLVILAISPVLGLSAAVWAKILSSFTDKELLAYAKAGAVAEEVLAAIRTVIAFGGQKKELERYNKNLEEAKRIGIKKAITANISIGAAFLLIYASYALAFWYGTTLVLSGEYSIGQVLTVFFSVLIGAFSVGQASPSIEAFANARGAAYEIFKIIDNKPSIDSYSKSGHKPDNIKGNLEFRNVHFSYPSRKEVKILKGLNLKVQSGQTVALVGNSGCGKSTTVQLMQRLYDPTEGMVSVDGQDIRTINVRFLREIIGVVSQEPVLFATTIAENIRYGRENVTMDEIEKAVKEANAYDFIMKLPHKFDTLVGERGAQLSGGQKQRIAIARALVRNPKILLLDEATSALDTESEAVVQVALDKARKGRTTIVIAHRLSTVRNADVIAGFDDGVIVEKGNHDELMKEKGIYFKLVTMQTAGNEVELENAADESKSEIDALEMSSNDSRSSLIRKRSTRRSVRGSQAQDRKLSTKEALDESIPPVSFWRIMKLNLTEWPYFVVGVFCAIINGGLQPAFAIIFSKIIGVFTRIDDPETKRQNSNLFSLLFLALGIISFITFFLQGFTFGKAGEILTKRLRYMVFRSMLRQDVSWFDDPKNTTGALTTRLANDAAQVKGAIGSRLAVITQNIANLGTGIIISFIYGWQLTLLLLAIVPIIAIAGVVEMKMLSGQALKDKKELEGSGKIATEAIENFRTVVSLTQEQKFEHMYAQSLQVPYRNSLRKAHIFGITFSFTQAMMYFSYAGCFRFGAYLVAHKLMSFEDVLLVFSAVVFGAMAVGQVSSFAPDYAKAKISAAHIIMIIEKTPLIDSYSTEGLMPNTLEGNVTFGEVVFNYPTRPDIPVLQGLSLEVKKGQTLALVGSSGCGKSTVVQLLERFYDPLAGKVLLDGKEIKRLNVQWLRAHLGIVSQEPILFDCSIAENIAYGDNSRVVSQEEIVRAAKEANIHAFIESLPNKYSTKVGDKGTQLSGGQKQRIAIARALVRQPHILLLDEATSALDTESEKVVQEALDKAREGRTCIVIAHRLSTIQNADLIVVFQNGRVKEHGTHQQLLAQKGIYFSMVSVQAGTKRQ

[4] = viability loss in pontine glioma line – cell-based, SU-DIPG-XVII, MIPE5.0, CellTiter-Glo, qHTS, dose response (AID 1347060; cut-off not given, nearly all actives have AC50 up to about 26 µM); conditions: CellTiter-Glo ATP luminescence
[5] = JHH-DIPG-1 glioma cell viability, MIPE5.0 library, CellTiter-Glo luminescence, qHTS (AID 1347067; cut-off not given, nearly all actives have AC50 up to about 26 µM;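 further: cells exposed to compound for 48 hours before readout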); conditions: JHH-DIPG-1 glioma viability, CellTiter-Glo ATP luminescence
[6] = growth inhibition of DIPG cells – cell-based, MIPE5.0 library, qHTS (AID 1347068; cut-off not given, nearly all actives have IC50 up to about 30 µM); conditions: SU-DIPG-XXV viability
[7] = viability loss in pontine glioma line – cell-based, SU-DIPG-XIII, MIPE4.0, CellTiter-Glo, qHTS, dose response (AID 1347061; cut-off not given, nearly all actives have AC50 up to about 37 µM;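 further: cells exposed to compound for 48 hours before readout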); conditions: CellTiter-Glo ATP luminescence
[8] = viability loss in pontine glioma line – cell-based, JHH-DIPG-1, MIPE4.0, CellTiter-Glo, qHTS, dose response (AID 1347062; cut-off not given, nearly all actives have AC50 up to about 27 µM); conditions: JHH-DIPG-1 viability, CellTiter-Glo ATP luminescence
[9] = viability loss in pontine glioma line – cell-based, SU-DIPG-IV, MIPE4.0, CellTiter-Glo, qHTS, dose response (AID 1347063); conditions: CellTiter-Glo ATP luminescence;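 further: compound exposure lasted 48 hours before the viability readout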
[10] = viability loss in pontine glioma line – cell-based, SU-DIPG-XIII, MIPE5.0, CellTiter-Glo, qHTS, dose response (AID 1347064; cut-off not given, nearly all actives have AC50 up to about 23 µM); conditions: CellTiter-Glo ATP luminescence
[11] = growth inhibition of DIPG cells – cell-based, MIPE4.0 library, CellTiter-Glo luminescence, qHTS (AID 1347066); conditions: SU-DIPG-VI viability, CellTiter-Glo ATP luminescence;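 further: cells exposed to compound for 48 hours before readout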
[12] = system: Aerobactin synthetase IucA (Klebsiella pneumoniae); assay: inhibition of K. pneumoniae IucA enzyme – biochemical, Tocris library, absorbance (AID 1345561; call rule not given here;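 further: 100% = enzyme without compound and 0% = no enzyme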); conditions: purified IucA enzyme assay, absorbance (OD) read-out; stronger effect = lower value;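 tested at 8 µM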

CN(C)CCN(Cc1cccs1)c1ccccn1
inactive: survival [1] 13.8 | remaining NAD [2] 10 nM

CC[C@H]1OC(=O)[C@H](C)[C@@H](O[C@H]2C[C@@](C)(OC)[C@@H](O)[C@H](C)O2)[C@H](C)[C@@H](O[C@@H]2O[C@H](C)C[C@H](N(C)C)[C@H]2O)[C@](C)(O)C[C@@H](C)C(=O)[C@H](C)[C@@H](O)[C@]1(C)O
active: fluorescence slope change [3] 76.3%
85 nM (active) and 10 nM (inactive): remaining NAD [2]
inactive: outcome [4] | outcome [5] | outcome [6]

COc1cc2c(cc1OC)[C@@H]1C(=O)c3ccc4c(c3O[C@@H]1CO2)C=CC(C)(C)O4
active: AC50 [7] 23.5 µM | AC50 [5] 18.6 µM
inactive: outcome [6]

NC[C@H]1O[C@H](O[C@H]2[C@H](O)[C@@H](O[C@H]3O[C@H](CO)[C@@H](O)[C@H](N)[C@H]3O)[C@H](N)C[C@@H]2N)[C@H](N)C[C@@H]1O
inactive: outcome [4] | outcome [7] | outcome [8] | outcome [9] | outcome [10] | outcome [11] | outcome [5] | outcome [6] | remaining NAD [2] 22 nM

c1coc(CNc2ncnc3nc[nH]c23)c1
inactive: fluorescence slope change [3] 8.8% | survival [1] 3.5 | outcome [4] | outcome [7] | outcome [8] | outcome [9] | outcome [10] | outcome [11] | outcome [5] | outcome [6]

COc1cc(O)c2c(c1)C(=O)c1cc(C)cc(O)c1C2=O
inactive: outcome [7] | outcome [8] | outcome [11]

O=C1C[C@@H](c2ccc(O)cc2)Oc2cc(O)cc(O)c21
inactive: outcome [4] | outcome [7] | outcome [8] | outcome [9] | outcome [11] | outcome [5] | outcome [6]

Nc1ccc(S(=O)(=O)Nc2ncccn2)cc1
inactive: survival [1] 31.2 | outcome [7] | outcome [8] | outcome [9] | outcome [11] | remaining NAD [2] 10 nM

C[N+](C)(C)CCO
inactive: remaining NAD [2] 10 nM

O=C(/C=C/C=C/c1ccc2c(c1)OCO2)N1CCCCC1
inactive: survival [1] 6.58 | outcome [4] | outcome [7] | outcome [8] | outcome [9] | outcome [10] | outcome [11] | outcome [5] | outcome [6] | remaining NAD [2] 10 nM
active: fluorescence slope change [3] 92.2%

O=C(CCc1ccc(O)cc1)c1c(O)cc(O)cc1O
inactive: outcome [4] | outcome [8] | outcome [10] | outcome [5] | outcome [6]

OCc1ccccc1O[C@@H]1O[C@H](CO)[C@@H](O)[C@H](O)[C@H]1O
inactive: outcome [4] | outcome [7] | outcome [8] | outcome [9] | outcome [10] | outcome [11] | outcome [5] | outcome [6] | remaining NAD [2] 10 nM

Cc1cc(O)c2c(c1)C(=O)c1cccc(O)c1C2=O
inactive: outcome [4] | outcome [7] | outcome [9] | outcome [10] | outcome [5] | outcome [6]

O=C(/C=C/c1ccc(O)c(O)c1)OCCc1ccccc1
inactive: remaining activity [12] 122%

OCC(O)C(O)C(O)CO (stereo not drawn)
inactive: outcome [7] | outcome [8] | outcome [9] | outcome [11]

O=C(CCc1ccc(O)cc1)c1c(O)cc(O)cc1O[C@@H]1O[C@H](CO)[C@@H](O)[C@H](O)[C@H]1O
inactive: outcome [7] | outcome [8] | outcome [9] | outcome [10] | outcome [11] | outcome [6]
